Measured values reported in PubChem BioAssay AID802 (Columbia University Molecular Screening Center, 2007).
The whole screen tested about 95,000 compounds, of which about 460 (0.48%) were called active.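 How the source made its calls: active means inhibition above the batch mean plus 3 SD, with images confirmed as a hit by eye (cut at about 37% in these data); inconclusive means inhibition above that limit but hit not confirmed in images; inactive means inhibition not above that limit.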 This excerpt belongs to a sample that is enriched for actives.

Experiment: blockers of endothelial VCAM-1 upregulation by TNFa – imaging, HUVEC, TNFa stimulus, immunofluorescence, primary screen (AID 802);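 further: 0% = TNF-stimulated DMSO wells and 100% = unstimulated control wells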
Details: HUVEC TNFa-induced VCAM-1 immunofluorescence, high-content imaging; at 2 µM; active compounds read high

inhibition, inactive:
COc1ccc2oc(C)c(NC(C)=O)c2c1 0.3%
Cc1ccc(SCC(=O)c2cc(C)c(OC(=S)N(C)C)c(C)c2)cc1 8.8%
COc1ccc(CN(C(=O)CSc2nnc(-c3ccc(OC)c(OC)c3)o2)c2ccc(F)cc2)cc1 17.6%
O=C(Nc1ccccc1)c1ccc2nsnc2c1 -11.1%
Cc1ccc(NC(=S)Nc2ncccc2C)c(C)c1 2.5%
CC1(C)CC(CC(=O)O)C(=O)O1 (stereo not drawn) 20.1%
COc1ccc(/C=N\NC(=O)c2sc(N)nc2C)cc1OC -10.1%
COCCNS(=O)(=O)c1cc(Br)ccc1OC -35.9%
C=CCOC(=O)C1=C(C)NC(C)=C(C(=O)OCC=C)C1c1cccs1 3.8%
Cc1ccccc1NC(=S)Nc1cccc([N+](=O)[O-])c1 -16.9%
CCCNC(=S)NC1CC2CCCC(C1)N2CC(C)C (stereo not drawn) 5.3%
Cc1nnc(NC(=O)CSc2nc(C3CCCCC3)nc3ccccc23)s1 -0.5%
CN(CC#CCC(c1ccccc1)c1ccccc1)C(C)(C)C 5.2%
O=C1Cc2ccccc2Sc2ccc(Cl)cc21 10%
O=C(c1ccc2c(c1)OCCO2)C1CCN(S(=O)(=O)c2cccc(F)c2)CC1 -12.7%
O=C(/C=C/Nc1ccccc1)c1cnc(-c2ccccc2)s1 -1.5%
CS(=O)(=O)c1sc2nc(-c3ccccc3)cc(-c3ccccc3)c2c1N -20.3%
C=CCNC(=S)NNc1ncnc2sc3c(c12)CC(C)(C)OC3 27.9%
CC(C)CNC(=S)NNC(=O)c1nn(C)cc1Cl 5.2%
COc1ccc(/C=N/Nc2nc3ccccc3o2)cc1OC -32.9%
CN(NC(=O)c1ccccc1)c1nc2ccccc2nc1C(F)(F)F 11.7%
Cc1cc(NC(=O)CSc2nc(C(C)C)nc3sc4c(c23)CCC(C)C4)no1 (stereo not drawn) 18.6%
CC(C)(C)Cc1nnc(NC(=O)c2cc(-c3ccccc3)nc3ccccc23)s1 -0.7%
Cc1ccc(-c2csc(NC(=O)Cc3cccs3)n2)cc1C 1.5%
Cc1nnc(SCc2nc3ccccc3nc2C)s1 -5.5%
Cc1cccc(C)c1NC1=NC(=S)N(c2ccc(N(C)C)cc2)C1(C)C -2.5%
Cc1ccc(NC(=S)NC2CCCC2)cc1 -15%
COCCNC(=O)c1onc(CSc2cccc(C)c2)c1C(=O)O 13.5%
O=S(=O)(/N=C(/Nc1ccccn1)c1ccccc1)c1ccc(Cl)cc1 0.3%
O=C(Nc1ccccc1)c1ccccc1NC(=O)C(F)(F)F -10.4%
CCCN(Cc1cc2cccc(C)c2[nH]c1=O)S(C)(=O)=O -13.9%
Cc1cccc(S(=O)(=O)CC(=O)Nc2nc(-c3ccccc3)cs2)c1 -5.3%
COc1cccc(-c2nnc(SCCOc3ccc4c(C)cc(=O)oc4c3)o2)c1 0.7%
Cc1ccc(C(=O)c2c(NC(=O)c3ccncc3)sc3c2CCCC3)cc1 3%
CCCSC(=S)NC1CCS(=O)(=O)C1 (stereo not drawn) 4.3%
COc1ccc(C(F)(F)F)cc1N/C=C\c1nnnn1-c1ccc(C)cc1 16.2%
CC(=O)Nc1ccccc1OC(=O)N1CCOCC1 -16.3%
O=C(Cn1cnc2ccccc2c1=O)NCC1COc2ccccc2O1 (stereo not drawn) 0.5%
CCOC(=O)c1c(N=CN(C)C)c(C#N)c2n1CCCC2 8.7%
O=C(Nc1cc(-c2nn(CC(=O)N3CCCCC3)c(=O)c3ccccc23)ccc1N1CCOCC1)c1ccc(Cl)cc1 12.6%
CC(C)=CC(=O)Nc1nnc(-c2ccc(F)cc2)s1 6.5%
Cc1ccccc1N1CCN(CCCOc2ccc3c(C)cc(=O)oc3c2)CC1 -7.7%
O=C(NC1(C(F)(F)F)NC(=O)N(Cc2cccnc2)C1=O)c1ccccc1Cl (stereo not drawn) 8.4%
COCCn1c(SCc2nnc(-c3ccc(OC)c(OC)c3)o2)nc2sc3c(c2c1=O)CCC3 -4.9%
Cc1cccc(N2CCN(S(=O)(=O)c3ccc4[nH]c(=O)c(=O)[nH]c4c3)CC2C)c1 (stereo not drawn) 3.1%
O=S(=O)(Cc1cc(Sc2ccccc2)nc(-c2ccccc2)n1)c1ccccc1 -28.4%
CCOC(=O)N1CCN(C(c2cccnc2)c2ccc3cccnc3c2O)CC1 (stereo not drawn) 9.9%
CCc1cc(C(c2ccccc2OC)N2CCOCC2)c(NC(=O)c2ccccc2)s1 (stereo not drawn) 3.5%
CCC1(CC)NC(=O)N(CC(=O)OCC(=O)Nc2ccc(C(F)(F)F)cc2)C1=O 9.5%
O=C(CN1C(=O)C2C3C=CC(C3)C2C1=O)Nc1nc(-c2ccccn2)cs1 (stereo not drawn) 11%
O=C(CSCc1ccccc1Cl)NNC(=O)c1ccccc1 2.9%
O=C(OC1CCCCC1=O)c1cccc(S(=O)(=O)NCc2ccccc2)c1 (stereo not drawn) -3.3%
COC(=O)C1=C(C(=O)c2ccc(C)cc2)C(c2ccccc2)n2nnnc2N1 (stereo not drawn) 5.8%
Cc1cc(C)cc(OCC(=O)Nc2nc3ccc([N+](=O)[O-])cc3s2)c1 21.3%
Cc1ccoc1C(=O)Nc1cccc(Oc2ccccc2)c1 -7.5%
CCOC(=O)C(=O)Nc1nc(-c2ccccc2)c(CC)s1 4.9%
O=C(Nc1cc2c3c(c1)C1CCCC1CN3CC1CCCC21)c1ccc([N+](=O)[O-])cc1 (stereo not drawn) 3%
CC(O)CN(Cc1ccc(Cl)cc1)CC(C)O (stereo not drawn) -2.6%
COC(=O)C1=C(Nc2ccc(OC)cc2)C=C(C)C(C(=O)OC)C1c1ccc(C)cc1 (stereo not drawn) -3.9%
C=CCn1c(N)c(S(=O)(=O)c2cccs2)c2nc3ccccc3nc21 -6.6%
Cc1cc(C(=O)CSc2nc(N)cc(=O)[nH]2)c(C)n1CCc1ccc(Cl)cc1 16.5%
Oc1ccccc1/C=N/n1c(-c2cccs2)n[nH]c1=S -7.1%
COc1cccc(NC(=O)Cc2ccc(C)cc2)c1 3.7%
CC1CCN(S(=O)(=O)c2ccc(S(=O)(=O)NCc3ccco3)cc2)CC1 -20.1%
Cc1ccccc1CS(=O)(=O)CC1(O)CCN(C(=O)c2cccc(C(F)(F)F)c2)CC1 -2%
COc1ccc(-c2c(C(C)=O)c(C)nc3sc4c(=O)n(-c5ccc(C)cc5)nnc4c23)cc1 12%
Cc1ccc(-c2nc3ccccc3[nH]2)cc1N 4.2%
CCOC(=O)N1CCN(C(=O)COc2ccc(Br)cc2)CC1 -1.9%
O=C(Nc1ncc2c(n1)-c1ccccc1OC2)c1ccc(Cl)cc1 6.1%
COc1cc2cc(CN(CCN3CCCC3)C(=O)Nc3ccccc3Cl)c(=O)[nH]c2cc1OC 28.3%
CCCCCCC12CCC(C(=O)O)(CC1)CC2 25.1%
Cc1ccc(C)c(N2C(=O)CS/C2=N\NC(=O)c2ccccc2Cl)c1 10.4%
Cc1nnsc1S(=O)(=O)Cc1ccccc1Cl 1.2%
O=C(Nc1ccc(-c2nnc(-c3ccccc3)o2)cc1)c1ccc(Br)o1 -17.2%
CCN(CC)c1ccc(/C=N/Nc2nc(C)cc(=O)[nH]2)cc1 11.9%
O=C(O)c1ccccc1-c1ccccc1C(=O)Nc1cccc2ccccc12 7.4%
CCn1c(SCC(=O)Nc2ccc(S(=O)(=O)Nc3onc(C)c3C)cc2)nnc1-c1ccccc1 6.4%
S=C(NCCC1=CCCCC1)Nc1ccccc1 2.2%
O=C(/C=C/c1ccco1)Nc1ccc(Oc2ccccc2)cc1 6.5%
CCN(CC)S(=O)(=O)c1ccc2c3c(cccc13)C(=O)S2 8.1%
FC(F)(F)c1cc(-c2ccco2)nc(NCc2ccc(Cl)cc2)n1 9.6%
O=C(CSc1ncnc2c1cnn2CCc1ccccc1)Nc1ccc(F)cc1 1.7%
O=C(c1ccc(Cl)cc1)c1cnc(Nc2ccccc2)s1 4.4%
CCOc1ccccc1N=C1NC(=O)CS1 -6.9%
O=c1c([N+](=O)[O-])cc(C(F)(F)F)cn1Cc1cccc(Cl)c1 3.2%
COc1cc(/C=C2\SC(=S)N(Nc3ncc(C(F)(F)F)cc3Cl)C2=O)cc(OC)c1OC 14.4%

inhibition, active:
O=C(Nc1ncc2c(n1)CC(c1ccco1)CC2=O)c1ccc(Cl)cc1 (stereo not drawn) 91.4%
CC(=O)c1ccc(Oc2cc(C)nc(-n3nc(C)cc3C)n2)cc1 75.8%
COc1ccc(NC(=O)/C(Cl)=C(/Cl)S(=O)Cc2ccc(C)cc2)cn1 (stereo not drawn) 90.4%
C=CCn1c(N)c(C(=O)OCC(C)C)c2nc3ccccc3nc21 94.4%
CC(CCc1ccccc1)NC(=O)c1ccc(Br)o1 (stereo not drawn) 95.4%
O=C(Nc1ccccc1)c1nnsc1S(=O)(=O)c1ccc(Cl)cc1 59.3%
CCCOC(=O)c1[nH]c2c(c1C)C(=O)CC(c1cccs1)C2 (stereo not drawn) 65%
CCOC(=O)N1CCN(C(=O)COc2ccc(Cl)cc2C)CC1 92.1%
Cc1ccc(F)cc1NC(=O)c1ccc2c(c1)OCO2 96.8%
CSc1nc(N(C)NC(=O)c2cccc(C)c2)c2ccccc2n1 83.3%
CC(=O)c1cccc(S(=O)(=O)N2CCC(n3nnc4cc(F)ccc43)CC2)c1 54.7%
Cc1cc(=O)oc2cc(OCC3CC(c4ccccc4Cl)=NO3)ccc12 (stereo not drawn) 59.7%
